# From PubChem BioAssay
# LASV entry inh: qHTS for Inhibitors of binding or entry into cells for Lassa Virus; AID 540256, 2011; 300,000 tested, 1.2% active; Lassa virus pseudotype entry inhibition, cell reporter; Potency, µM (highest dose often 37.9 µM), for inactives: at the top dose activity change, negative = inhibition, hits mostly inhibitors; calls by dose curve; tested in HEK293 cells; note: potency is the fitted concentration of half-maximal effect; nearly all actives have a fitted effect of over 50% in size
# HCMV inh: qHTS Assay for inhibitors of the human cytomegalovirus (HCMV) | HFF cells, HCMV-luciferase reporter, 72 h; stronger effect = lower value | activity change, negative = inhibition, % at 57.5 µM | 410,000 tested, 4.5% active | AID 1259415, 2018; in the data active = activity change below about -60%; inconclusive = no clear call, values can overlap the other calls; inactive = above about -39%
#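 Compounds were evaluated in HFFs infected with an HCMV luciferase reporter virus (MOI 1 PFU/cell). Luciferase in lysates collected 72 h post infection served as the replication measure.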
# Vaccinia Venus: qHTS for Stage-Specific Inhibitors of Vaccinia Orthopoxvirus: Venus Reporter Primary qHTS. Potency, µM (doses to about 36.5 µM), without a hit: at the highest dose activity change, negative = inhibition, usual class: inhibitors. AID 720580, 2013. Vaccinia virus Venus reporter expression, fluorescence. 330,000 tested, 0.46% active; calls by dose curve; tested in A549 cells; note: potency is the fitted concentration of half-maximal effect; nearly all actives have a fitted effect of over 30% in size
# VACV mCherry inh: qHTS for Stage-Specific Inhibitors of Vaccinia Orthopoxvirus: mCherry Reporter Primary qHTS. Potency, µM (doses to about 36.5 µM), for the others: top-dose activity change, negative = inhibition, most hits filed as inhibitors. AID 720579, 2013. 310,000 tested, 0.63% active. Vaccinia virus mCherry reporter infection, fluorescence; calls by dose curve; tested in A549 cells; note: potency is the fitted concentration of half-maximal effect; nearly all actives have a fitted effect of over 35% in size
# Marburg entry inh: qHTS for inhibitors of binding or entry into cells for Marburg Virus. Marburg virus pseudotyped entry inhibition, cell reporter. Potency, µM (top dose mostly 37.8 µM), without a hit: at the highest dose activity change, negative = inhibition, actives largely listed as inhibitors. 300,000 tested, 1.8% active. AID 540276, 2011; calls by dose curve; tested in HEK293 cells; note: potency is the fitted concentration of half-maximal effect
# FMDV antiviral: High Throughput Screening for Foot and Mouth Disease Virus Antivirals | FMDV antiviral cell-based qHTS | 410,000 tested, 1.2% active | Potency, µM (highest dose often 57.9 µM), inactives show top-dose activity change, negative = inhibition, usual class: inhibitors; calls by dose curve; tested in HEK293T cells; note: read-out not given here; potency is the fitted concentration of half-maximal effect; nearly all actives have a fitted effect of over 45% in size
# Numbers without * were called inactive; i = inactive; ? = inconclusive; . = no result shown; + = active, no number; [ ] = dose if it differs, or a comment. A selection: hits, their analogues and other compounds. The true share with any hit is near 6.5%. % is set by controls: 0 for no effect and ±100 for the full control effect.
SMILES,LASV entry inh,HCMV inh,Vaccinia Venus,VACV mCherry inh,Marburg entry inh,FMDV antiviral
CCOC(=O)N1CCN(Cc2nc3cc(NC(=O)c4ccc(F)cc4)ccc3n2C(C)C)CC1,-25%[46.1 µM],-85*,-18%[7.34 µM],-26%[7.34 µM],?,?
Cc1ccc(C)c(Oc2cc(NC(=O)CCCn3nc(C)c([N+](=O)[O-])c3C)cc([N+](=O)[O-])c2)c1,?,-88*,?,?,?,0%
COc1cccc(N(CC(=O)Nc2cccnc2)S(C)(=O)=O)c1,2%[46.1 µM],-103*,-6%,i,?,2%
COC(=O)c1ccc2c(=O)n(Cc3ccco3)c(SCC(=O)Nc3ccc(C)c(Cl)c3)nc2c1,?,-63*,.,.,?,-16%
NS(=O)(=O)c1ccc(NCc2ccccc2OCc2ccc(F)cc2)cc1,-29%,?,?,.,?,?
COc1cc([C@@H]2c3cc4c(cc3[C@@H](O)[C@H]3COC(=O)[C@H]23)OCO4)cc(OC)c1O[Si](C)(C)C(C)(C)C,.,?,?,-19%,.,0%
COc1cc(/C=N\n2nnnc2N)ccc1O,.,.,.,.,10%,.
Cc1cc2c(nc1C)CCCN2C[C@@H](O)CN1CCN(C)CC1,.,.,.,.,18%[14.2 µM],.
CCOc1ccc(-c2cc3cc(OC)c(OC)cc3c(C)n2)cc1,-22%,6,-1%,5%,1%[46.1 µM],-7%
CCOC(=O)[C@]12Cc3cc4ccccc4cc3[C@H]1N(Cc1ccccc1)C(=O)c1cc(OC)ccc12,.,-91*,?,?,.,7.9µM*
O=C1CCC(C(=O)OCC(=O)Nc2ccc(Cl)cc2C(F)(F)F)=NN1,.,-19,.,.,.,-24%
COc1ccc(C(C)(O)c2nc(-c3cccc(C(F)(F)F)c3)cs2)cc1 (stereo not given),.,-67*,-13%,i,.,-22%
CCC(=O)C[C@@H](NC(=O)OC)c1ccc(F)cc1,.,.,.,.,6%[14.2 µM],.
CCN(c1cccc(C)c1)S(=O)(=O)c1ccc(-c2ccc(=O)[nH]n2)o1,.,?,.,.,.,-6%
CC(=O)Oc1ccc(-c2nc3cc(Cl)ccc3c(=O)o2)cc1,14%[46.1 µM],-78*,18%,-16%,28%[46.1 µM],4%
Cc1ccc2nc(-c3ccsc3)c(Nc3ccc(Cl)cc3)n2c1,13%[46.1 µM],5,-11%,-10%,2%[46.1 µM],-4%
CCC(=O)N1CC2(CN(C(=O)NC(C)C)C2)c2c(n(C)c3cc(OC)ccc23)[C@H]1CO,.,15,.,.,.,.
COc1ccc(CC2C(=O)NC(C)C(=O)N(C)C3C(=O)N(C)C(Cc4ccc(O)c(c4)Oc4ccc(cc4)C3O)C(=O)NC(C)C(=O)NC(C)C(=O)N2C)cc1 (stereo not given),?,-98*,0.089µM*,0.32µM*,?,?
O=C(NNC1=C(C(=O)C(F)(F)F)CCC1)c1ccccc1O,-10%,55,-28%,-21%[1.46 µM],-21%,-19%
CC1CC(C)C(=NNC(N)=O)C(C(O)CC2CCC(=O)NC2=O)C1 (stereo not given),?,?,7.9µM*,?,?,-11%
Cc1cc(/C=C2/SC(=S)N(c3ccc([N+](=O)[O-])cc3)C2=O)c(C)n1-c1cccnc1,-19%,-83*,.,.,-26%,?
CCOc1cc(CNC(=O)Cn2c(=O)c3cccn3c3ccc(F)cc32)cc(OCC)c1OCC,-3%[46.1 µM],-25,?,?,.,-7%
CCOC(=O)[C@]12CCCC=C1N(Cc1ccc(Cl)cc1Cl)C(=O)[C@H](CC(=O)NCc1ccc(OC)c(OC)c1)C2,.,-71*,?,?,.,?
COc1ccc(N2CCN(c3ncnc4scc(-c5ccc(C)cc5)c34)CC2)cc1,10µM*,-64*,-6%,-16%,?,?
CNc1nc2cnc(-c3cc(OC)c(OC)c(OC)c3)cc2n1Cc1ccccc1,.,53,.,.,.,.
SMILES,LASV entry inh,HCMV inh,Vaccinia Venus,VACV mCherry inh,Marburg entry inh,FMDV antiviral
CCOc1ccccc1CNS(=O)(=O)c1cc(-c2onc(C)c2C)ccc1OC,-15%[46.1 µM],+,-13%,-15%,.,54%
CCOC(=O)CCN1C(=O)[C@H]2[C@H]3[C@H](O)[C@H](O)C/C(=N/OCC(C)C)[C@@H]3CC[C@@H]2C1=O,.,.,.,.,-11%[14.2 µM],.
Cc1ccc2nc(C3CCCCC3)c(Cc3ccccc3C(F)(F)F)n2c1,.,-70*,-20%,i,.,-24%
COc1ccc(-c2csc(NC(=O)C3CCCCN3S(=O)(=O)c3ccccc3)n2)cc1 (stereo not given),16µM*,-68*,?,.,?,-63%
COc1cccc(OC)c1OCCNC(C)(C)C,1%,7,-4%,.,-6%,-21%
CSc1ccc(Cl)c(C(=O)Nc2ccc(Cl)cn2)c1,-11%[46.1 µM],?,-13%,-13%,?,-2%
COc1ccc(NC(=O)c2[nH]c(C)c(C(C)=O)c2C)cc1Cl,?,336,-8%,-9%,?,50%
COc1ccc2c3c(cccc13)C(=O)N(O)C2=O,-23%,-60*,?,-24%,-30%,-12%
CCOC(=O)c1sc(N(Cc2ccccc2)C(=O)CCl)nc1C,18µM*,-25,-12%,-21%,?,?
Cc1cccc(C)c1Nc1oc(-c2ccccc2)nc1-c1ccccc1F,-10%[14.3 µM],.,.,.,?,.
CC1=CC(C)(C(Cl)(Cl)Cl)C(C)=CC1=NO (stereo not given),.,-69*,-25%,-9%,.,-27%
O=[N+]([O-])c1cccc(CN2CCN(Cc3ccc(Cl)cc3)CC2)c1,-21%,-77*,-10%,-14%,-1%[46.1 µM],?
O=S(=O)(CCOc1ccccc1)c1nc2ccccc2[nH]1,3%,-69*,.,.,-25%,-20%
COC(=O)c1ccc(COc2cccc3c2OC(C)(C)C3)cc1,1%,-6,-10%,-28%,-9%,?
Cc1ccc(C(=O)CSc2nnc(COc3ccc(C#N)cc3)n2-c2ccccc2)cc1,-8%,-1,-6%,-19%,16%,-6%
CCCc1c(-c2ccc(F)cc2F)ncn1Cc1ccccc1OC,.,-78*,-14%,-5%,.,?
C[C@H](CO)N1C[C@H](C)[C@@H](CN(C)C(=O)Nc2cccc(Oc3ccccn3)c2)OCc2cn(nn2)CCCC1=O,.,-6,.,.,.,.
O=C(CCCn1ccc2cc(S(=O)(=O)N3CCCC3)ccc21)NCc1ccc(Cl)cc1,?,-87*,-29%[7.34 µM],-26%[7.34 µM],.,?
CC(=O)Nc1ccc(-n2c(=O)c3ccccc3c3ccccc3c2=O)cc1,?,95,-15%,-8%,-9%,28µM*
